# Calls of active or inactive are those of the source. The calls were made as follows: active = hit-call score of the fitted dose curve at least 0.9, where 1 is the maximum; inactive = score below 0.9.
# Read-out: Monocyte Chemoattractant Protein-1 (MCP1), CCL2 (gene 6347)
# Assay: BSK_4H_MCP1: BioMAP Diversity Plus: 4H Assay for Monocyte Chemoattractant Protein-1 (MCP1) Biomarker Activity (AID 2283018)
# Conditions: primary human endothelial cells (HUVEC); actives raise or lower the signal
# Procedure: BSK_4H is a cell-based, multiplexed-readout assay that uses umbilical vein endothelium, a human vascular primary cell, with measurements taken at 24 hours after chemical dosing in a 96-well plate.BSK_4H_MCP1 is an assay component measured in the BSK_4H assay. It measures MCP-1 antibody related to regulation of gene expression using ELISA technology.Data from the assay component BSK_4H_MCP1 was analyzed into 1 assay endpoint. This assay endpoint, BSK_4H_MCP1, was analyzed with bidirectional fitting relative to DMSO as the negative control and baseline of activity. Using a type of binding reporter, gain or loss-of-signal activity can be used to understand changes in the signaling as they relate to the gene CCL2. Furthermore, this assay endpoint can be referred to as a primary readout, because this assay has produced multiple assay endpoints where this one serves a signaling function. To generalize the intended target to other relatable targets, this assay endpoint is annotated to the cytokine intended target family, where the subfamily is chemotactic factor.
# The levels of cell surface (or secreted, indicated by the prefix "s") biomarker endpoints were measured by ELISA. Overt cytotoxicity to cells in confluent adherent cultures (all systems other than the BT system) was assessed by measuring total protein levels using sulforhodamine B (SRB) staining in parallel cultures at the time of biomarker measurements, indicated as SRB endpoints. For proliferation assays for adherent cell types, individual cell types are cultured at sub-confluence and relative cell numbers quantified by SRB staining at time points optimized for each system (48 h: 3C and CASM3C systems; 72 h: BT and HDF3CGF systems; 96 h: SAg system). SRB was performed by staining cells with 0.1% SRB after fixation with 10% TCA and reading wells at 560 nm.Viability and proliferation of PBMC (T cells) was quantified by Alamar Blue reduction for the SAg and BT systems. For PBMC viability (referred to as PBMC Cytotoxicity within the assay endpoint names), cells were plated (75,000/well in a 96-well plate) and then chemical samples added for 1 h before addition of activators, SEB and TSST-1 (20 ng/mL final concentration each). Cells were incubated for 90 h. Then, Alamar Blue (20 uL/well) (Invitrogen, Cat DAL1100) was added for 6 h, and the plates were read with a fluorescence microplate reader at 546/580 nm (excitation/emission). For PBMC proliferation, cells were plated and activated as above but incubated for only 16 h prior to addition of Alamar Blue. Plates were read after 6 h.
Structure (SMILES),outcome,AC50
CCNc1ccccc1,inactive,
CCOc1cccc(-n2cc(C(=O)N3CCN(c4cc(C(=O)O)c5ccccc5c4)CC3)nc2-c2ccc(C)cc2)c1,,23.3 µM (active)
CC(O)CN(CCN(CC(C)O)CC(C)O)CC(C)O (stereo not given),inactive,
CCCC(=O)OCC,inactive,
COCCOCCOCCOC,inactive,
COc1ccc(-n2nc(C(F)F)cc2-c2ccc(S(C)=O)cc2)cc1 (stereo not given),inactive,
Cc1c(-c2cccnc2)c2ccccc2n1CCCCC(=O)O,inactive,
CCCN(C1CCN(C(=O)C2CCNCC2)CC1)[C@@H]1CCc2ccc(OC)cc2C1,inactive,
COc1ccc2sc(C(=O)Nc3nnn[nH]3)c(OC(C)C)c2c1,,26.9 µM (active)
CC(C)=CCCC(C)=CC=O,inactive,
CCC(C)(C)C(=O)O[C@H]1C[C@@H](C)C=C2C=C[C@H](C)[C@H](CC[C@@H]3C[C@@H](O)CC(=O)O3)[C@H]21,,0.392 µM (active)
Nc1nc2ncc(CNc3ccc(C(=O)N[C@@H](CCC(=O)O)C(=O)O)cc3)nc2c(=O)[nH]1,inactive,
COc1ccc(/C=C/S(=O)(=O)NC(=O)c2ccc(C)cc2Cl)cc1,inactive,
CC(C)CCCCCCCOC(=O)CCCCC(=O)OCCCCCCCC(C)C,inactive,
CC(C)CC(C)(O)C#CC(C)(O)CC(C)C (stereo not given),inactive,
O=C1CCC(N2C(=O)c3ccccc3C2=O)C(=O)N1 (stereo not given),inactive,
CC(C)CCCCCCOC(=O)c1ccc(C(=O)OCCCCCCC(C)C)c(C(=O)OCCCCCCC(C)C)c1,inactive,
Nc1ccc(Nc2ccccc2)cc1,inactive,
CCOC(=O)CC(CC(=O)OCC)(OC(C)=O)C(=O)OCC,inactive,
C=CCCCCCCCCC(=O)O,inactive,

Structure (SMILES),outcome,AC50
Cc1ccc(C)c(O)c1,inactive,
O=C(O)c1cccc(N(Cc2cccnc2)c2ccc(OC(F)F)c(OC(F)F)c2)c1,inactive,
O=C(NS(=O)(=O)/C=C/c1ccccc1)c1ccc(F)cc1Cl,inactive,
O=C(O)c1cccc(Oc2ccccc2)c1,inactive,
CCOCCO,inactive,
Oc1ccc2c(c1)-c1ccccc1C2,inactive,
C[C@](N)(Cc1ccc(O)c(O)c1)C(=O)O,inactive,
CC(C)=CCC/C(C)=C/CO,inactive,
CC(=O)c1ccc2c(c1)[C@H](NC(=O)c1ccc(F)cc1)[C@@H](O)C(C)(C)O2,inactive,
CCCCCCCCCCCCCCCO,,29.1 µM (active)
CN(C)c1ccc(N=NS(=O)(=O)O)cc1,inactive,
COC(=O)c1ccccc1O,inactive,
COc1cccc(-c2ccc(/C=C\CN3CCCCCC3)cc2Cl)c1,,25 µM (active)
Cc1ccc(O)cc1,inactive,
O=C(OC[C@H]1O[C@@H](OC(=O)c2cc(O)c(O)c(OC(=O)c3cc(O)c(O)c(O)c3)c2)[C@H](OC(=O)c2cc(O)c(O)c(OC(=O)c3cc(O)c(O)c(O)c3)c2)[C@@H](OC(=O)c2cc(O)c(O)c(OC(=O)c3cc(O)c(O)c(O)c3)c2)[C@@H]1OC(=O)c1cc(O)c(O)c(OC(=O)c2cc(O)c(O)c(O)c2)c1)c1cc(O)c(O)c(OC(=O)c2cc(O)c(O)c(O)c2)c1,,6.1 µM (active)
CC(=O)OCCC(C)C,inactive,
COCCOc1cc2cc(C(=O)NC3CCN(C(C)C)CC3)n(CC(=O)Nc3ccc(Cl)cn3)c2cn1,inactive,
Fc1ccccc1[C@@H](F)COC1CCC(Nc2ncnc3[nH]ncc23)CC1 (stereo not given in full),inactive,
CC/C(=C\C(=N/O)C(N)=O)C(C)[N+](=O)[O-] (stereo not given),inactive,
COC(=O)c1c(Cl)c(Cl)c(C(=O)OC)c(Cl)c1Cl,inactive,
